“And” between values parts separate entries of the source, which are not always exact repeats. Equal values may be shown once. More than one record can exist for a structure, and the calls need not agree. The source made the active and inactive calls.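 The calls were made as follows, unless noted: active = thallium flux through the channel raised or lowered by more than 3 SD from vehicle-only wells, actives on both sides; inactive = the rest.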
How the values were obtained:
[1] = liver-stage malaria parasite growth inhibition, primary screen, cell-based, HepG2, luciferase luminescence, HepG2 viability (AID 624349; in the data active = parasite load remaining mostly below about 12%, no sharp cut-off; inactive = mostly above about 10%;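 also: 100% = mean of DMSO negative control wells on the same plate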); details: P. berghei liver stage in HepG2, luciferase luminescence, concentration not given here; parasite load remaining: stronger effect = lower value; viability: measured here: HepG2 viability without parasites
[2] = Cy5 fluorescence interference with SSB-bound oligo, artefact control for HCV NS3 helicase inhibitor project, biochemical, NIH Clinical Collection, E. coli SSB (AID 743268; call rule not given here)
[3] = test system: Hepatitis C virus NS3 helicase; test: HCV NS3 helicase inhibitors, primary screen, biochemical, fluorescence polarization, NIH Clinical Collection (AID 743270; call rule not given here); details: NS3 helicase binding to Cy5-dT15 DNA, stronger effect = higher value, concentration not given here
[4] = fluorescence interference in NS3h assay format, artefact control for HCV NS3 helicase inhibitor project, biochemical, NIH Clinical Collection (AID 743272; call rule not given here;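 also: HCV NS3 helicase with a Cy5 labelled single stranded DNA probe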); details: fluorescence interference counterscreen, stronger effect = lower value
[5] = modulation of C. elegans fzo-1 (AID 1259413; call rule not given here;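 also: fzo-1 mutant C. elegans worms in liquid wells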); details: C. elegans fzo-1 modulator screen, mean read-out; stronger effect = higher value
[6] = sensitizers of A549 cells to miR-34 induction, primary screen, imaging, A549 dox-inducible miR-34, nuclei and caspase counts (AID 1347080;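 active = compounds whose cell count with miR-34 switched on is under 0.7 times the count with it off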); details: A549 miR-34 inducible, Hoechst nuclei count, 48 h
[7] = test system: F380Y; test: modulators of BK channel variants, profiling panel, selectivity assay, cell-based, U2OS BacMam, thallium flux, beta subunits (AID 1259406); details: at 30 µM;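 also: initial slope of Thallos dye fluorescence rise after thallium is added; log ratio against the mean of 0.3% DMSO vehicle wells on the same plate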
[8] = test system: F380Y/beta1; test: as above; details: at 30 µM
[9] = test system: F380Y/beta2Delta; test: as above; details: at 30 µM
[10] = test system: F380Y/beta4; test: as above; details: at 30 µM
[11] = biological target: Calcium-activated potassium channel subunit alpha-1 (Homo sapiens) + Leucine-rich repeat-containing protein 26 (Homo sapiens) (UniProt Q12791+Q2I0M4); test: as above; details: F380Y/Slo1WT/gamma1, at 30 µM
Chain of Calcium-activated potassium channel subunit alpha-1 (Homo sapiens) + Leucine-rich repeat-containing protein 26 (Homo sapiens) (Q2I0M4 whole entry, looked up, one chain of several): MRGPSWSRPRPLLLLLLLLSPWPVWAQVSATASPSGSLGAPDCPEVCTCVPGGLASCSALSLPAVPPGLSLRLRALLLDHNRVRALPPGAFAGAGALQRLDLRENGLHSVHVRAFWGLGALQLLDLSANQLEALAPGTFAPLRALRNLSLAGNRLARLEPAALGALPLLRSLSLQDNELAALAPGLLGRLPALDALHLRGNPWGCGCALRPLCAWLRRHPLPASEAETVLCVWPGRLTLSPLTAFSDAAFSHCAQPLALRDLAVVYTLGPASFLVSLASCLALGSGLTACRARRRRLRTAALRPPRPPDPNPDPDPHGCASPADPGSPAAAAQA

[12] = test system: R275C; test: as above; details: at 30 µM
[13] = test system: R275C/beta1; test: as above; details: at 30 µM
[14] = test system: R275C/beta2Delta; test: as above; details: at 30 µM
[15] = test system: R275C/beta4; test: as above; details: at 30 µM
[16] = test system: R275C/Slo1WT/beta2; test: as above; details: at 30 µM
[17] = biological target: Single-stranded DNA-binding protein (Escherichia coli (strain K12)) (UniProt P0AGE0); test: E. coli SSB displacement from DNA, counter-screen for HCV NS3 helicase inhibitor project, biochemical, fluorescence polarization, NIH Clinical Collection (AID 743271; in the data active = inhibition above about 28%); details: stronger effect = higher value, concentration not given here
[18] = differential killing of epithelial or mesenchymal cells, primary screen, imaging, PC-3E GFP, TEM4-18 mCherry, co-culture (AID 1345086;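 active = compounds killing one labelled cell type while sparing the other, by normalised counts and ratio limits, not self-fluorescent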;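 as to all read-outs here: cells exposed to compound for 72 h before imaging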;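 as to red/green cell ratio (normalised): normalised mesenchymal count divided by normalised epithelial count so high means epithelial killing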); details: imaging cell counts, at 1 µM; for red/green cell ratio (normalised): actives lie on both sides, counts scaled to control wells, 1 = unselective
[19] = survival rescue of mitochondrial mutant cells in low glucose, primary screen, MELAS cybrids, Rieske KO mouse fibroblasts, CellTiter-Glo (AID 1508586;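 active = mean z-score across replicates of 1.96 or higher in either the MELAS or the Rieske mutant cell line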;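 also: z relative to plate mean and SD of compound and empty wells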)
[20] = stronger effect = lower value, cell number ratio, induced over uninduced
[21] = measured here: relative caspase fold change +Dox/-Dox
[22] = measured here: total cells with miR-34 induction, stronger effect = lower value
[23] = measured here: total cells without miR-34 induction
[24] = measured here: epithelial PC-3E GFP cell survival
[25] = measured here: mesenchymal TEM4-18 mCherry cell survival
[26] = MELAS cybrid survival, CellTiter-Glo 48 h, stronger effect = higher value
[27] = Rieske KO mouse fibroblast survival, CellTiter-Glo 72 h

With `Cc1cccc(CCN2CCC(C(=O)c3ccc(NS(C)(=O)=O)cc3)CC2)n1` the parasite load remaining [1] was 49.2% (inactive), the viability [1] was 75.4% and the fluorescence ratio [2] was 0.97 (inactive). For the same molecule, the inhibition [3] was -6.33% (inactive), the fluorescence ratio [4] was 0.95 (inactive) and the mean signal [5] was 229 (inactive). For the same molecule, the fold change [6, 20] was 0.911 (inactive) and 0.937 (inactive) and 0.845 (inactive), the fold change [6, 21] was 1.08 and 1.19 and 0.815 and the cell count [6, 22] was 9110 and 5280 and 8030. The cell count [6, 23] was 10000 and 5630 and 9500, the log fold change Tl+ flux [7] was 0.00945 (inactive) and the log fold change Tl+ flux [8] was 0.0315 (inactive). For the same molecule, the log fold change Tl+ flux [9] was 0.0105 (inactive), the log fold change Tl+ flux [10] was -0.0658 (inactive) and the log fold change Tl+ flux [11] was 0.0152 (inactive). The log fold change Tl+ flux [12] was -0.00568 (inactive), the log fold change Tl+ flux [13] was 0.0227 (inactive) and the log fold change Tl+ flux [14] was -0.0466 (inactive). The log fold change Tl+ flux [15] was 0.0164 (inactive) and the log fold change Tl+ flux [16] was -0.028 (inactive).

In the case of `CC(C)(S)C(N)C(=O)O` (configuration not stated), the parasite load remaining [1] is reported as 70.2% (inactive) and 91.2% (inactive) and 22.9% (inactive), the viability [1] is reported as 95.3% and 72.3% and 93.1% and the fluorescence ratio [2] is reported as 1.01 (inactive). For the same molecule, the inhibition [3] was -10.4% (inactive), the inhibition [17] was -2.76% (inactive) and the fluorescence ratio [4] was 0.98 (inactive). The mean signal [5] was 224 (inactive), the red/green cell ratio (normalised) [18] was 0.95 (inactive) and the normalised cell number [18, 24] was 1. For the same molecule, the normalised cell number [18, 25] was 0.96, the fold change [6, 20] was 0.987 (inactive) and 0.932 (inactive) and the fold change [6, 21] was 2.48 and 3.04. For the same molecule, the cell count [6, 22] was 11000 and 11700, the cell count [6, 23] was 11100 and 12600 and the z-score [19, 26] was 0.615 (inactive). For the same molecule, the z-score [19, 27] was 0.358, the log fold change Tl+ flux [7] was 0.0383 (inactive) and the log fold change Tl+ flux [8] was -0.0205 (inactive). The log fold change Tl+ flux [9] was -0.0259 (inactive), the log fold change Tl+ flux [10] was 0.0204 (inactive) and the log fold change Tl+ flux [11] was 0.0127 (inactive). For the same molecule, the log fold change Tl+ flux [12] was -0.00906 (inactive), the log fold change Tl+ flux [13] was 0.00628 (inactive) and the log fold change Tl+ flux [14] was -0.0298 (inactive). The log fold change Tl+ flux [15] was 0.0197 (inactive) and the log fold change Tl+ flux [16] was -0.0192 (inactive).

For `CC(=O)NC[C@H]1CN(c2ccc(N3CCOCC3)c(F)c2)C(=O)O1`, the parasite load remaining [1] was 99.9% (inactive) and 45% (inactive), the viability [1] was 74.1% and 114% and the fluorescence ratio [2] was 1.07 (inactive). The inhibition [3] was 6.73% (inactive), the inhibition [17] was 2.21% (inactive) and the fluorescence ratio [4] was 1.04 (inactive). The mean signal [5] was 269 (inactive), the fold change [6, 20] was 1.08 (inactive) and 0.926 (inactive) and the fold change [6, 21] was 1.57 and 0.639. For the same molecule, the cell count [6, 22] was 10400 and 9730, the cell count [6, 23] was 9600 and 10500 and the z-score [19, 26] was -0.794 (inactive) and 0.174 (inactive). For the same molecule, the z-score [19, 27] was -2.51 and -1.01, the log fold change Tl+ flux [7] was 0.0386 (inactive) and the log fold change Tl+ flux [8] was 0.0152 (inactive). The log fold change Tl+ flux [9] was -0.0137 (inactive), the log fold change Tl+ flux [10] was -0.01 (inactive) and the log fold change Tl+ flux [11] was -0.0237 (inactive). The log fold change Tl+ flux [12] was -0.0414 (inactive), the log fold change Tl+ flux [13] was 0.0265 (inactive) and the log fold change Tl+ flux [14] was 0.023 (inactive). For the same molecule, the log fold change Tl+ flux [15] was 0.00539 (inactive) and the log fold change Tl+ flux [16] was 0.0288 (inactive).

With `CN1[C@@H]2CCC[C@H]1CC(NC(=O)c1nn(C)c3ccccc13)C2` (some centres not stated) the mean signal [5] was 239 (inactive), the fold change [6, 20] was 0.964 (inactive) and the fold change [6, 21] was 1.59. For the same molecule, the cell count [6, 22] was 10200, the cell count [6, 23] was 10600 and the z-score [19, 26] was 0.342 (inactive) and -0.62 (inactive). The z-score [19, 27] was 0.00777 and -1.31, the log fold change Tl+ flux [7] was 0.0826 (inactive) and the log fold change Tl+ flux [8] was 0.016 (inactive). For the same molecule, the log fold change Tl+ flux [9] was 0.036 (inactive), the log fold change Tl+ flux [10] was 0.0312 (inactive) and the log fold change Tl+ flux [11] was 0.00528 (inactive). For the same molecule, the log fold change Tl+ flux [12] was -0.0264 (inactive), the log fold change Tl+ flux [13] was 0.0105 (inactive) and the log fold change Tl+ flux [14] was 0.0242 (inactive). For the same molecule, the log fold change Tl+ flux [15] was 0.0148 (inactive) and the log fold change Tl+ flux [16] was 0.0272 (inactive).

With `CCN(CC)CC#CCOC(=O)C(O)(c1ccccc1)C1CCCCC1` (configuration not stated) the fluorescence ratio [2] was 1.01 (inactive), the inhibition [3] was -5.91% (inactive) and the inhibition [17] was 1.05% (inactive). The fluorescence ratio [4] was 0.97 (inactive), the mean signal [5] was 265 (inactive) and the red/green cell ratio (normalised) [18] was 1.02 (inactive). The normalised cell number [18, 24] was 1.13, the normalised cell number [18, 25] was 1.14 and the z-score [19, 26] was -0.351 (inactive) and 0.357 (inactive). For the same molecule, the z-score [19, 27] was 0.474 and 0.0643, the log fold change Tl+ flux [7] was -0.0501 (inactive) and the log fold change Tl+ flux [8] was -0.0697 (inactive). The log fold change Tl+ flux [9] was -0.0326 (inactive), the log fold change Tl+ flux [10] was 0.0257 (inactive) and the log fold change Tl+ flux [11] was -0.0619 (inactive). For the same molecule, the log fold change Tl+ flux [12] was -0.105 (active), the log fold change Tl+ flux [13] was -0.00047 (inactive) and the log fold change Tl+ flux [14] was -0.0198 (inactive). The log fold change Tl+ flux [15] was 0.205 (active) and the log fold change Tl+ flux [16] was -0.0121 (inactive).

In the case of `O=c1[nH]c(=O)n(C2CCCO2)cc1F` (configuration not stated), the parasite load remaining [1] is reported as 107% (inactive) and 21.2% (inactive), the viability [1] is reported as 73.5% and 76.5% and the fluorescence ratio [2] is reported as 1.08 (inactive). For the same molecule, the inhibition [3] was 6.73% (inactive), the inhibition [17] was 5.29% (inactive) and the fluorescence ratio [4] was 1.04 (inactive). The mean signal [5] was 283 (inactive), the fold change [6, 20] was 0.803 (inactive) and 0.835 (inactive) and 0.463 (active) and the fold change [6, 21] was 1.28 and 1.27 and 3.72. For the same molecule, the cell count [6, 22] was 7370 and 6840 and 4080, the cell count [6, 23] was 9180 and 8190 and 8820 and the z-score [19, 26] was -0.322 (inactive) and 0.511 (inactive) and 0.255 (inactive). The z-score [19, 27] was -0.199 and -0.575 and -0.0895, the log fold change Tl+ flux [7] was -0.0407 (inactive) and the log fold change Tl+ flux [8] was 0.033 (inactive). For the same molecule, the log fold change Tl+ flux [9] was -0.0133 (inactive), the log fold change Tl+ flux [10] was -0.0214 (inactive) and the log fold change Tl+ flux [11] was 0.0446 (inactive). For the same molecule, the log fold change Tl+ flux [12] was -0.0615 (inactive), the log fold change Tl+ flux [13] was -0.0291 (inactive) and the log fold change Tl+ flux [14] was -0.0162 (inactive). The log fold change Tl+ flux [15] was -0.0234 (inactive) and the log fold change Tl+ flux [16] was 0.00334 (inactive).

With `CNCC[C@@H](Oc1ccccc1C)c1ccccc1` the parasite load remaining [1] was 70.5% (inactive), the viability [1] was 66.2% and the fluorescence ratio [2] was 1.06 (inactive). For the same molecule, the inhibition [3] was -0.4% (inactive), the inhibition [17] was -3.95% (inactive) and the fluorescence ratio [4] was 0.98 (inactive). The mean signal [5] was 246 (inactive), the fold change [6, 20] was 0.908 (inactive) and the fold change [6, 21] was 1.95. The cell count [6, 22] was 7910, the cell count [6, 23] was 8710 and the z-score [19, 26] was -1.06 (inactive). The z-score [19, 27] was -0.171, the log fold change Tl+ flux [7] was 0.0847 (inactive) and the log fold change Tl+ flux [8] was -0.000881 (inactive). For the same molecule, the log fold change Tl+ flux [9] was 0.0334 (inactive), the log fold change Tl+ flux [10] was 0.0851 (inactive) and the log fold change Tl+ flux [11] was -0.0181 (inactive). For the same molecule, the log fold change Tl+ flux [12] was -0.0128 (inactive), the log fold change Tl+ flux [13] was 0.0385 (inactive) and the log fold change Tl+ flux [14] was 0.125 (active). The log fold change Tl+ flux [15] was 0.0404 (inactive) and the log fold change Tl+ flux [16] was -0.0597 (inactive).
